# Data from publication PMC7862700, “An all-to-all approach to the identification of sequence-specific readers for epigenetic DNA modifications on cytosine”.
# Key:
# Experiment in all cases: DAPPL (digital affinity profiling via proximity ligation, sequencing); 10 mM Tris-HCl pH 7.5, 50 mM NaCl, 1 mM DTT, 4% glycerol, room temperature, 30 min; GST-TFs on glutathione beads, 16-mer random dsDNA library, 0.1% formaldehyde crosslink after washing; high values mean tight binding
# FLI1 = molecular target: T1, FLI1 (Homo sapiens, UniProt Q01543 1-452); settings: protein: recombinant; tags: N-terminal GST; dsDNA, one strand shown
# T1 sequence: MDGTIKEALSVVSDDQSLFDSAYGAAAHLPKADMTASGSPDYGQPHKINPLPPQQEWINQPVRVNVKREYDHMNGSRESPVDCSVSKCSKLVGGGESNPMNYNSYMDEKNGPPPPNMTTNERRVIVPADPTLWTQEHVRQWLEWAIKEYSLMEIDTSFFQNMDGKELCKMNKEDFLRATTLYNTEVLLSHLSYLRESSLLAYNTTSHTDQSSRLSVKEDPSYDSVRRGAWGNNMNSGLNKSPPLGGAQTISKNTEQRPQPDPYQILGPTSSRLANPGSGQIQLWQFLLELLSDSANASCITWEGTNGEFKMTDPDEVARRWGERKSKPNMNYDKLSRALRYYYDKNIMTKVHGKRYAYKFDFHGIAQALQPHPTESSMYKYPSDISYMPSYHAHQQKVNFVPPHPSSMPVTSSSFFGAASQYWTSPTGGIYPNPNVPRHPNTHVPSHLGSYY
# Method in brief: (§1)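 Binding signal is defined as a hexamer's read frequency for one factor over its frequency for the tag-only sample. To obtain reads, GST-fused human transcription factors were expressed in yeast, captured on glutathione beads, barcoded with DNA and pooled with that sample. Pools met 200 nmole of a 16-mer random double-stranded DNA library in Tris/NaCl/DTT/glycerol buffer for 30 min at room temperature before washing, 0.1% formaldehyde crosslinking, proximity ligation (BsaI/T4 ligase, 1 h, 37 °C), PCR and Illumina NextSeq500 sequencing.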
# ELK1 = molecular target: T2, ELK1 (Homo sapiens, UniProt P19419 1-428); settings: protein: recombinant; tags: N-terminal GST; dsDNA, one strand shown
# T2 sequence: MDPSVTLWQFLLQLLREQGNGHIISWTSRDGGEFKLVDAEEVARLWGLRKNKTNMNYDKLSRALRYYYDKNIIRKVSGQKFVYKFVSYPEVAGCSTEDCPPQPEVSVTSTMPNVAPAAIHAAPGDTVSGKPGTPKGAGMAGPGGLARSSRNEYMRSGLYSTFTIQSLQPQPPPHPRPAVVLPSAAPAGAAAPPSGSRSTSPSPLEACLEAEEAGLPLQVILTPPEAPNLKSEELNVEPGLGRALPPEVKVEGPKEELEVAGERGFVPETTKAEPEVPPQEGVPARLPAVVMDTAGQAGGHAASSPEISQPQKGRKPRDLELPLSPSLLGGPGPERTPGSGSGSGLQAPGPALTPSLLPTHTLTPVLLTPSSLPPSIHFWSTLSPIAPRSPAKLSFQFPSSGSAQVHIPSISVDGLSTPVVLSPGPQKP
# Method in brief: as §1
# GABPA = molecular target: T3, GABPA (Homo sapiens, UniProt Q06546 1-454); settings: protein: recombinant; tags: N-terminal GST; dsDNA, one strand shown
# T3 sequence: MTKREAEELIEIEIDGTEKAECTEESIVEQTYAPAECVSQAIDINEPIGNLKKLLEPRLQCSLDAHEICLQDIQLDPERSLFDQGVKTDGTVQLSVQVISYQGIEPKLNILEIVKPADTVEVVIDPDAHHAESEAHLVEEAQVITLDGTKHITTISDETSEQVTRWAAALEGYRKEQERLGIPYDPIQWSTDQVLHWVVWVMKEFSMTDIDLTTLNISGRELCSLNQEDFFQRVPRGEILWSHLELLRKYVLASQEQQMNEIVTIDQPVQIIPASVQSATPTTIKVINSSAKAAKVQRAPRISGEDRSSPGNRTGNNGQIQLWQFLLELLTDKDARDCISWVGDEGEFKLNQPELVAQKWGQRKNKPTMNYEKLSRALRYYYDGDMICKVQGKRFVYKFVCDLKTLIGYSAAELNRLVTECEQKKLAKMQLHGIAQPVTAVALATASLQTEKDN
# Method in brief: as §1
# ERG = molecular target: T4, ERG (Homo sapiens, UniProt P11308 1-479); settings: protein: recombinant; tags: N-terminal GST; dsDNA, one strand shown
# T4 sequence: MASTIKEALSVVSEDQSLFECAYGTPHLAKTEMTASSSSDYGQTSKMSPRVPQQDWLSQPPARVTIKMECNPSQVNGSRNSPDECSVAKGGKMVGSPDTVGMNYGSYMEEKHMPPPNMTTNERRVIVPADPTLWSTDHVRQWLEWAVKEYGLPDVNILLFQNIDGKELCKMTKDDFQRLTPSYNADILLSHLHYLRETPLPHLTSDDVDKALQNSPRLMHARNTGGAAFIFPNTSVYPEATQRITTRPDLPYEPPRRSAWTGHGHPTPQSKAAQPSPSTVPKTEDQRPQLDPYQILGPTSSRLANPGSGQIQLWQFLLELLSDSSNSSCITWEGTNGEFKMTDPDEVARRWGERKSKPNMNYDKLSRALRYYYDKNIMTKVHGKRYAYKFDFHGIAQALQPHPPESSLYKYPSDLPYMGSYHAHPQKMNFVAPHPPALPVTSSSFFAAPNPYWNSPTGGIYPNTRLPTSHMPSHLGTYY
# Method in brief: as §1
# ELF1 = ELF1 (Homo sapiens, UniProt P32519 1-619); settings: protein: recombinant; tags: N-terminal GST; dsDNA, one strand shown
# Sequence of ELF1 (P32519 whole entry): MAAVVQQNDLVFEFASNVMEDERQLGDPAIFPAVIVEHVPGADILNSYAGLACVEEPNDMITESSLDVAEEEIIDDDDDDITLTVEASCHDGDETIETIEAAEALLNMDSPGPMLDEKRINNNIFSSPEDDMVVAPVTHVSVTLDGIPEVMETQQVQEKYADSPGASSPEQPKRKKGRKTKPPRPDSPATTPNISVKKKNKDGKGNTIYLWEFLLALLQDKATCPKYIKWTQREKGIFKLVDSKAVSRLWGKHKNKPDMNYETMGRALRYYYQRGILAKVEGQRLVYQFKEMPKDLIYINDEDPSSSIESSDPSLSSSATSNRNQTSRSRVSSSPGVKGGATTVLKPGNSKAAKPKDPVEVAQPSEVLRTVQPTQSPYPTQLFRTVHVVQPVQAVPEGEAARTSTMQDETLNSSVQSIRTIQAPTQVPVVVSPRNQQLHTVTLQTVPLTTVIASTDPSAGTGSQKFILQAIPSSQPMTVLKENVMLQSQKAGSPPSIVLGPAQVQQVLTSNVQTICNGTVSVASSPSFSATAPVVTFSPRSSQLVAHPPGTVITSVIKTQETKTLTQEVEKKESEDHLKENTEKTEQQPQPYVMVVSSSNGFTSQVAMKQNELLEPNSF
# Method in brief: as §1
# EHF = molecular target: T5, EHF (Homo sapiens, UniProt Q9NZC4 1-300); settings: protein: recombinant; tags: N-terminal GST; dsDNA, one strand shown
# T5 sequence: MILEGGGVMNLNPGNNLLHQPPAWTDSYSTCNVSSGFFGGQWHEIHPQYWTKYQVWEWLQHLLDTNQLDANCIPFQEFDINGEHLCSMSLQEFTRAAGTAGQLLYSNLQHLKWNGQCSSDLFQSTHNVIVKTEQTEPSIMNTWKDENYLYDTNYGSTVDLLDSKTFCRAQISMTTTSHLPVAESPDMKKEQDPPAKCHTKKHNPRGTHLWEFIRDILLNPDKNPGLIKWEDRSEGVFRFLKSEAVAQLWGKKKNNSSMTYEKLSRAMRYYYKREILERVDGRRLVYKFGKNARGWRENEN
# Method in brief: as §1
# SPI1 = SPI1 (Homo sapiens, UniProt P17947 1-270); settings: protein: recombinant; tags: N-terminal GST; dsDNA, one strand shown
# Method in brief: as §1
# SPIB = SPIB (Homo sapiens, UniProt Q01892 1-262); settings: protein: recombinant; tags: N-terminal GST; dsDNA, one strand shown
# Sequence of SPIB (Q01892 whole entry): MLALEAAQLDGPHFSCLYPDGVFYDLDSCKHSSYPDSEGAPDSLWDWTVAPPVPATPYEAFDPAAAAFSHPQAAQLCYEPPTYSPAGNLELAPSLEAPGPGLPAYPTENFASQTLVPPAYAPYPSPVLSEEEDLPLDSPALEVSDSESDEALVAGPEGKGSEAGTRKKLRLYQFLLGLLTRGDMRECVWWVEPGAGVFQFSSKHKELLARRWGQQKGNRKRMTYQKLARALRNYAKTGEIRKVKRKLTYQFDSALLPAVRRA
# Method in brief: as §1
# ELK3 = molecular target: T6, ELK3 (Homo sapiens, UniProt P41970 1-407); settings: protein: recombinant; tags: N-terminal GST; dsDNA, one strand shown
# T6 sequence: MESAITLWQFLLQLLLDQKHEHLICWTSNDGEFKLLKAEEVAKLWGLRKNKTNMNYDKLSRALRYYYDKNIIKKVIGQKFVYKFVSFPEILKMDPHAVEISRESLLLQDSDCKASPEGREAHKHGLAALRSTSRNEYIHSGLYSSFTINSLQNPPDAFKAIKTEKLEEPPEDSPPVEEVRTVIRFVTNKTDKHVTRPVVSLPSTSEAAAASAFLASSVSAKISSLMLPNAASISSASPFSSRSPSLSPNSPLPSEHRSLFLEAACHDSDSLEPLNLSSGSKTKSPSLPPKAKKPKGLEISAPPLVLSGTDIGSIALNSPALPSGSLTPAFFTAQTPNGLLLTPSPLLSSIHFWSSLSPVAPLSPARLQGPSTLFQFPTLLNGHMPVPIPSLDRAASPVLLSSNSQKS
# Method in brief: as §1
# FEV = molecular target: T7, FEV (Homo sapiens, UniProt Q99581 1-238); settings: protein: recombinant; tags: N-terminal GST; dsDNA, one strand shown
# T7 sequence: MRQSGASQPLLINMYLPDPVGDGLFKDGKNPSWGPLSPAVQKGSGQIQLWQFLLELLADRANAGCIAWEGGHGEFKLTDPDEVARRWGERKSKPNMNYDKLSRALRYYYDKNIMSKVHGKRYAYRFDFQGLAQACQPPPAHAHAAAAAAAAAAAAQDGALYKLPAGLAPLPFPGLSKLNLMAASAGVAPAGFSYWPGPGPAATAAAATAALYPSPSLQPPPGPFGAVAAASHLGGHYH
# Method in brief: as §1
# ETV5 = ETV5 (Homo sapiens, UniProt P41161 1-510); settings: protein: recombinant; tags: N-terminal GST; dsDNA, one strand shown
# Sequence of ETV5 (P41161 whole entry): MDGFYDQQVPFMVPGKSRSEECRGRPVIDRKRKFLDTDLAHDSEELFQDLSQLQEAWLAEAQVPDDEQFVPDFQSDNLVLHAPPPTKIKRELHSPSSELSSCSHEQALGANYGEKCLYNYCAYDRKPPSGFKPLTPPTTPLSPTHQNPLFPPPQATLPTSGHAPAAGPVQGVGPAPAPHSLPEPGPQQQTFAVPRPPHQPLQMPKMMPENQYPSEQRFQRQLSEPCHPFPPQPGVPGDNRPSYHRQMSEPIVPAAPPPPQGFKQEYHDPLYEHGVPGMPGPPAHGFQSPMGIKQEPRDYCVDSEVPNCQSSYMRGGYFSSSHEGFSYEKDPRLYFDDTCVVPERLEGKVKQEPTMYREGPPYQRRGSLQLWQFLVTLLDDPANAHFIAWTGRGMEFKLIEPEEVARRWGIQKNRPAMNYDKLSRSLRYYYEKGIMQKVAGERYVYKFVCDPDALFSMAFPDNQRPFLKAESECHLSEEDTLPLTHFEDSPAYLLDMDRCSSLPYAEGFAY
# Method in brief: as §1
# HSF1 = HSF1 (Homo sapiens, UniProt Q00613 1-529); settings: protein: recombinant; tags: N-terminal GST; chain copies: 3; dsDNA, one strand shown
# Sequence of HSF1 (Q00613 whole entry): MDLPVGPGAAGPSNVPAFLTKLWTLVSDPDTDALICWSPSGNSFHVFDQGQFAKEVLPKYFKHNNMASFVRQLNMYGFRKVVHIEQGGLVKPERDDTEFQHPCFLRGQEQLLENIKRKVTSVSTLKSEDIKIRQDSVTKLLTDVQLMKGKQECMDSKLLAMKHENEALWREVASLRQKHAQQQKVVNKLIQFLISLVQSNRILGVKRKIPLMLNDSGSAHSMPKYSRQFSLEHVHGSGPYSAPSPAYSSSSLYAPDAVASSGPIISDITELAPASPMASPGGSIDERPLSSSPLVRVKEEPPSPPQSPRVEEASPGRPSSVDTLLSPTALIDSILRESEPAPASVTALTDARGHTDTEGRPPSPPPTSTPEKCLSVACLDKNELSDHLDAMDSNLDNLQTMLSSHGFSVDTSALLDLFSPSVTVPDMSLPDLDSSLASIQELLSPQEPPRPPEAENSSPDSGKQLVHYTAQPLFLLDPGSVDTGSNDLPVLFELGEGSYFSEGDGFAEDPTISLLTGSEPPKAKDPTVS
# Method in brief: as §1
# SPIC = molecular target: T8, SPIC (Homo sapiens, UniProt Q8N5J4 1-248); settings: protein: recombinant; tags: N-terminal GST; dsDNA, one strand shown
# T8 sequence: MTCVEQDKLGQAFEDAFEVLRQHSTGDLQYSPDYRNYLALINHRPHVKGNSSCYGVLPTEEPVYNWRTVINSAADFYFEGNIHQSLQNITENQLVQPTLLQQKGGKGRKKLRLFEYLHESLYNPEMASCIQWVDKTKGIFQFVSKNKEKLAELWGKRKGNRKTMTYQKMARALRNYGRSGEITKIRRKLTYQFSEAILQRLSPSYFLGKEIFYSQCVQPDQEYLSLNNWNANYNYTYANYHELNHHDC
# Method in brief: as §1
# ELF4 = ELF4 (Homo sapiens, UniProt Q99607 1-663); settings: protein: recombinant; tags: N-terminal GST; dsDNA, one strand shown
# Sequence of ELF4 (Q99607 whole entry): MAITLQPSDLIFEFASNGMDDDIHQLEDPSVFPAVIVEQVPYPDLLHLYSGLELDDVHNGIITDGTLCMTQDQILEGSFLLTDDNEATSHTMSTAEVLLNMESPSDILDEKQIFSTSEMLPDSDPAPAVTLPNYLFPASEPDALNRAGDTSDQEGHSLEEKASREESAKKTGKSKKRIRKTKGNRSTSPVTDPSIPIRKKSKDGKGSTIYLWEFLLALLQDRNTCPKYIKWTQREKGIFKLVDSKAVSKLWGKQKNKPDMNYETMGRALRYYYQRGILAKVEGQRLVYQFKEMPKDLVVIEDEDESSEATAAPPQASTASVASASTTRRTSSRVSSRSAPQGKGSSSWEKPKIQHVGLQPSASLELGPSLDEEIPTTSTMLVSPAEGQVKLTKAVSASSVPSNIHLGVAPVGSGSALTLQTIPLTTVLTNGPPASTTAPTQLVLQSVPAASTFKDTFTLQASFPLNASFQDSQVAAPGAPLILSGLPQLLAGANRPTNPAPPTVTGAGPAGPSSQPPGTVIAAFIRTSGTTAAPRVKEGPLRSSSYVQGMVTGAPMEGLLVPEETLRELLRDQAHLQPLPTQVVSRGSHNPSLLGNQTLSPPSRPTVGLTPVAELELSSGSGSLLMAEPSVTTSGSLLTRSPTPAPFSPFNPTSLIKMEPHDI
# Method in brief: as §1
# ELK4 = molecular target: T9, ELK4 (Homo sapiens, UniProt P28324-2 1-405); settings: protein: recombinant; tags: N-terminal GST; dsDNA, one strand shown
# T9 sequence: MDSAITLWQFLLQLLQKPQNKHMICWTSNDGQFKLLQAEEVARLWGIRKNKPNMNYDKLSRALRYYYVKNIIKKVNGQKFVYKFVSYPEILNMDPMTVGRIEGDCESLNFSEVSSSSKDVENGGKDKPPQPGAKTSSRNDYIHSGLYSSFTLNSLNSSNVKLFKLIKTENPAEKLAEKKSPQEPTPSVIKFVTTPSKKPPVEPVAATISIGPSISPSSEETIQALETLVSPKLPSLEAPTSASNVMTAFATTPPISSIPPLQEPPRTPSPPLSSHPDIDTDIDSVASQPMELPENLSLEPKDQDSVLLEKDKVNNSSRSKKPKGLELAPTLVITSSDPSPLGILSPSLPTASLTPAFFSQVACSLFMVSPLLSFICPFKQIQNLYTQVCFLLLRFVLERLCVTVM
# Method in brief: as §1
# ETV2 = molecular target: T10, ETV2 (Homo sapiens, UniProt O00321 1-342); settings: protein: recombinant; tags: N-terminal GST; dsDNA, one strand shown
# T10 sequence: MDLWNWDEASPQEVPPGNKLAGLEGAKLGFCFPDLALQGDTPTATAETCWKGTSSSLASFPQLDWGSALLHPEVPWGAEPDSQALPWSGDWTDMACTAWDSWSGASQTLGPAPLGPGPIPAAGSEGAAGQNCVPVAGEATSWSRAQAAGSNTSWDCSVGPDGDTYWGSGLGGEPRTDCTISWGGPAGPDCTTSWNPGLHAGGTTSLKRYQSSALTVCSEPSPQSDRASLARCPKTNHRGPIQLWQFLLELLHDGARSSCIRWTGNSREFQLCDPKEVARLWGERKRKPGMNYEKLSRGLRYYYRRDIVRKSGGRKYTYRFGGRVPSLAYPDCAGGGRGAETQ
# Method in brief: as §1
# ELF3 = molecular target: T11, ELF3 (Homo sapiens, UniProt P78545 1-371); settings: protein: recombinant; tags: N-terminal GST; dsDNA, one strand shown
# T11 sequence: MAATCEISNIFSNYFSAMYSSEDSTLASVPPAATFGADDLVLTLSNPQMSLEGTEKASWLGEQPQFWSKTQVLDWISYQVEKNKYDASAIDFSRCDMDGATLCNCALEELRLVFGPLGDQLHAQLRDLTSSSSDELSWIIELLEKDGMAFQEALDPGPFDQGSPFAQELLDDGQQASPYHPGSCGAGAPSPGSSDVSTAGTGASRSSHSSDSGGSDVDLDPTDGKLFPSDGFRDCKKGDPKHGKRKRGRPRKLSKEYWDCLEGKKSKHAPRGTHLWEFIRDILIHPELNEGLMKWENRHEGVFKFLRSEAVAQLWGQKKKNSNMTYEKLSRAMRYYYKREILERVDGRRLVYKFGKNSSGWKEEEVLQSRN
# Method in brief: as §1
# CRX = CRX (Homo sapiens, UniProt O43186 1-299); settings: protein: recombinant; tags: N-terminal GST; dsDNA, one strand shown
# Sequence of CRX (O43186 whole entry): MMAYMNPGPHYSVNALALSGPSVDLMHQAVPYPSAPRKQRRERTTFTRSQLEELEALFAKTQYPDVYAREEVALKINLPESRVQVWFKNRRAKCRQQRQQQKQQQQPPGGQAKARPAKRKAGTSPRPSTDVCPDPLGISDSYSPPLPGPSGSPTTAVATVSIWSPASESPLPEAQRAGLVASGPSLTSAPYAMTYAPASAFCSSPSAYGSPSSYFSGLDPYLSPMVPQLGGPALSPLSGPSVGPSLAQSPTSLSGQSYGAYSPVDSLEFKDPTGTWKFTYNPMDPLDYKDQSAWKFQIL
# Method in brief: as §1
# ETV1 = ETV1 (Homo sapiens, UniProt P50549 1-477); settings: protein: recombinant; tags: N-terminal GST; dsDNA, one strand shown
# Sequence of ETV1 (P50549 whole entry): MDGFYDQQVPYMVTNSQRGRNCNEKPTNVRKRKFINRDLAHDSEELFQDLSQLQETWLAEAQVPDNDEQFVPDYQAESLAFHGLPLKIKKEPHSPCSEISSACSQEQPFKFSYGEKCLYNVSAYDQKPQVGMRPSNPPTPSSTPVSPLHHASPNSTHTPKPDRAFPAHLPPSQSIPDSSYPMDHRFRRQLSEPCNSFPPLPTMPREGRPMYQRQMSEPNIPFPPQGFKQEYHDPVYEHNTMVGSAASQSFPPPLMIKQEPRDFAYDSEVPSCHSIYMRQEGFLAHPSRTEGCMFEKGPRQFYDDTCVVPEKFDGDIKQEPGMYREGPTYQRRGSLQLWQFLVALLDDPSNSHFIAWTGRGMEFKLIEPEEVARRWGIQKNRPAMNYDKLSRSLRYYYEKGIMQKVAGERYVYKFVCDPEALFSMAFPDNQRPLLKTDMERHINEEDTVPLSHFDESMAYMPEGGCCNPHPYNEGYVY
# Method in brief: as §1
sequence,measurement,setting,value
TCATCT,binding signal,FLI1,"1.23 fold enrichment (6-mer frequency, TF over GST control)"
same,binding signal,ELK1,"1.28 fold enrichment (6-mer frequency, TF over GST control)"
same,binding signal,GABPA,"1.27 fold enrichment (6-mer frequency, TF over GST control)"
same,binding signal,ERG,"1.15 fold enrichment (6-mer frequency, TF over GST control)"
same,binding signal,ELF1,"1.3 fold enrichment (6-mer frequency, TF over GST control)"
same,binding signal,EHF,"1.13 fold enrichment (6-mer frequency, TF over GST control)"
same,binding signal,SPI1,"1.18 fold enrichment (6-mer frequency, TF over GST control)"
same,binding signal,SPIB,"1.28 fold enrichment (6-mer frequency, TF over GST control)"
same,binding signal,ELK3,"1.16 fold enrichment (6-mer frequency, TF over GST control)"
same,binding signal,FEV,"1.08 fold enrichment (6-mer frequency, TF over GST control)"
same,binding signal,ETV5,"1.19 fold enrichment (6-mer frequency, TF over GST control)"
same,binding signal,HSF1,"1.44 fold enrichment (6-mer frequency, TF over GST control)"
same,binding signal,SPIC,"1.32 fold enrichment (6-mer frequency, TF over GST control)"
same,binding signal,ELF4,"1.18 fold enrichment (6-mer frequency, TF over GST control)"
same,binding signal,ELK4,"1.59 fold enrichment (6-mer frequency, TF over GST control)"
same,binding signal,ETV2,"1.38 fold enrichment (6-mer frequency, TF over GST control)"
same,binding signal,ELF3,"1.37 fold enrichment (6-mer frequency, TF over GST control)"
same,binding signal,CRX,"1.5 fold enrichment (6-mer frequency, TF over GST control)"
same,binding signal,ETV1,"1.15 fold enrichment (6-mer frequency, TF over GST control)"
